Data: PubChem BioAssay (NCATS)
Records with an inconclusive call do not appear. Calls of active or inactive are those of the source. Calls follow the shape of the dose curve; as a rule, active = well fitted curve in the direction sought with a large enough effect; inconclusive = small, poorly fitted or top-dose-only effect, or another doubt; inactive = no such curve, though single readings can be large; an effect the other way counts as inactive or inconclusive.

Assays:
[1] = molecular target: Rap guanine nucleotide exchange factor 3 (Homo sapiens) (UniProt O95398); assay: Confirmatory qHTS for antagonist of cAMP-regulated guanine nucleotide exchange factor 3 (EPAC1) (AID 1645880); also: nearly all actives have a fitted effect of over 55% in size; also: potency is read from the fitted curve at half-maximal effect
Sequence of Rap guanine nucleotide exchange factor 3 (Homo sapiens) (O95398 whole entry, looked up): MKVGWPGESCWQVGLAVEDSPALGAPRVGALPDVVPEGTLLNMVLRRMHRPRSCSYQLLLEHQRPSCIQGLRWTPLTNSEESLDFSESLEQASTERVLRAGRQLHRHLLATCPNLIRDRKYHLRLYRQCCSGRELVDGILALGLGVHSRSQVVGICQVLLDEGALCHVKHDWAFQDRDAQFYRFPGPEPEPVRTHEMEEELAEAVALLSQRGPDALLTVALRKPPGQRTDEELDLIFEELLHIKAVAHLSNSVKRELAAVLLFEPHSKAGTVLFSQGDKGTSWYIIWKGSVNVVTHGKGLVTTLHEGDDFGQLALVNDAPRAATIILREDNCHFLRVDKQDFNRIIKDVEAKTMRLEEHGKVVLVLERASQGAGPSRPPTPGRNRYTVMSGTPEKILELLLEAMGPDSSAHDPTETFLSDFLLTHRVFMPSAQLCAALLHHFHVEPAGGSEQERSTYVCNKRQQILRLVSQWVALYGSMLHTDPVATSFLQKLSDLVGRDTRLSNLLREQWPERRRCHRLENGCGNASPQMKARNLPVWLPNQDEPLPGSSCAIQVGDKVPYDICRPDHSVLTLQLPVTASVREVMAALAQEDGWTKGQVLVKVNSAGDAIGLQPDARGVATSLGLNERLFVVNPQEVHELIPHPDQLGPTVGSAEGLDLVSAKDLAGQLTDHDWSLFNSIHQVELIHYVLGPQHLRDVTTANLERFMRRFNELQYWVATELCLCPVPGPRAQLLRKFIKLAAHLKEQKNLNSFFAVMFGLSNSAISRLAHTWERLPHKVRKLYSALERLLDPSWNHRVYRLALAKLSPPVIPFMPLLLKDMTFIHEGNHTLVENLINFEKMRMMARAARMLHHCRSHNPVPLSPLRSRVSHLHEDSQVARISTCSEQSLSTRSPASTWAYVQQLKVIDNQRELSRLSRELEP
Summary of the method: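 Nucleotide exchange uses 100 nM EPAC1, 250 nM RAP1B-BODIPY-GDP and 50 uM GDP, with compounds in a concentration-titration series. After 5 min at room temperature, fluorescence (480 nm ex/540 nm em) is read every 5 min for 30 min. Data are normalized to control ATA and DMSO.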

[2] = molecular target: Rap guanine nucleotide exchange factor 3 (Homo sapiens) (UniProt O95398); assay: Confirmatory qHTS for agonist of cAMP-regulated guanine nucleotide exchange factor 3 (EPAC1) (AID 1645881);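 also: EPAC1 catalysed release of BODIPY-GDP from Rap1B seen as fluorescence loss; 100% = effect of cAMP agonist control; nearly all actives have a fitted effect of over 75% in size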
[3] = molecular target: Rap guanine nucleotide exchange factor 4 (Homo sapiens) (UniProt Q8WZA2); assay: Confirmatory qHTS for agonist of cAMP-regulated guanine nucleotide exchange factor 4 (EPAC2) (AID 1645884);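 also: nucleotide exchange releases bodipy-GDP from Rap1 and this lowers its fluorescence; % is scaled to controls: 0 for no effect and ±100 for the full control effect; nearly all actives have a fitted effect of over 65% in size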
Sequence of Rap guanine nucleotide exchange factor 4 (Homo sapiens) (Q8WZA2 whole entry, looked up): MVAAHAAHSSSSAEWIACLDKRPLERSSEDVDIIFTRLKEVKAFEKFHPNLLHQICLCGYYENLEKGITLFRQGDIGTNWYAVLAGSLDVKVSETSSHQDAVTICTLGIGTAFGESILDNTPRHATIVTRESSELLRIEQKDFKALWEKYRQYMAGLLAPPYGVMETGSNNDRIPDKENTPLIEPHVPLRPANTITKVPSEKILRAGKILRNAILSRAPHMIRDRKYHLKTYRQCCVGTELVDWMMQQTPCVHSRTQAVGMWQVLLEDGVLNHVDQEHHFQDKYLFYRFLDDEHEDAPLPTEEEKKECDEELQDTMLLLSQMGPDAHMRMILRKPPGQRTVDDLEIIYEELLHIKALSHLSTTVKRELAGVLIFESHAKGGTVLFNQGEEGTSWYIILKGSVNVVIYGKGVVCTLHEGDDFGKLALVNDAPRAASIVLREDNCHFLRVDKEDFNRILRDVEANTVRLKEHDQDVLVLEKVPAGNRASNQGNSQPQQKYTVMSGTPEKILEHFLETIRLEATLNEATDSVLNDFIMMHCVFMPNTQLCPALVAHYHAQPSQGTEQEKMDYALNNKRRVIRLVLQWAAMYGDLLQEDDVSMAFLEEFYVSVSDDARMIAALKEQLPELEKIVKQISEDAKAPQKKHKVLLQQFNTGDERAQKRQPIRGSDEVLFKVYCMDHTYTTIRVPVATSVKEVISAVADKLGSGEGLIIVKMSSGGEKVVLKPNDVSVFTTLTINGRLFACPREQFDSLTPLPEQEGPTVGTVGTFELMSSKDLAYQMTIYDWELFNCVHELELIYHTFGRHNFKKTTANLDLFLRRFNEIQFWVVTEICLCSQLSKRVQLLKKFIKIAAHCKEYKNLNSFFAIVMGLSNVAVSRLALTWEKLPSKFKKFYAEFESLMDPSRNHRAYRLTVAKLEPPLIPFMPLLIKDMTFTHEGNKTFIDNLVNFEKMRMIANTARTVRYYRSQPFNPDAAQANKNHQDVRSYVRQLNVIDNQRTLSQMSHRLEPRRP

[4] = molecular target: Rap guanine nucleotide exchange factor 4 (Homo sapiens) (UniProt Q8WZA2); assay: Confirmatory qHTS for antagonist of cAMP-regulated guanine nucleotide exchange factor 4 (EPAC2) (AID 1645885); also: nearly all actives have a fitted effect of over 25% in size; also: potency is read from the fitted curve at half-maximal effect; as to activity change, negative = inhibition: % is scaled to controls: 0 for no effect and ±100 for the full control effect
[5] = molecular target: Rap guanine nucleotide exchange factor 3 (Homo sapiens) (UniProt O95398); assay: Counterscreen qHTS for antagonist of cAMP-regulated guanine nucleotide exchange factor 3 (EPAC1) (AID 1645888);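 also: fluorescence loss as bound BODIPY-GDP is released from Rap1B; % of control where 0% means no effect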
Summary of the method: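 Rap1B-BODIPY-GDP 250 nM + GDP 50 uM; cpds 7-pt, final 9.74 nM–152 uM (activator mode) or from 7.32 nM upwards (inhibitor mode); RT; FI 480/540 nm at 5 and 30 min, then ± cAMP, reread.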

Cc1cc(SCC(=O)c2ccc(O)c(O)c2)nc2ccccc12
inactive: Potency [2] | activation [3] 11.2% [at 17.1 µM, percent relative to cAMP agonist control] | Potency [4] | activity change, negative = inhibition [5] -6.86% [at 30.8 µM]
active: Potency [1] 14.1 µM

CC(=O)Nc1cccc(NC(=O)CSc2nc(=O)n(CCN3CCOCC3)c3c2CCCC3)c1
inactive: Potency [1] | Potency [2] | Potency [3] | Potency [4] | Potency [5]

C=CCn1c(SCC(=O)Nc2sccc2C(N)=O)nc2sc(CC)cc2c1=O
inactive: Potency [1] | Potency [2] | activation [3] 6.26% [at 17.1 µM, percent relative to cAMP agonist control] | Potency [4] | activity change, negative = inhibition [5] -8.95% [at 30.8 µM]

CCn1nc([N+](=O)[O-])c(C(C#N)c2nc3cc(C(F)(F)F)ccc3s2)c(Cl)c1=O (stereo not given)
inactive: Potency [2] | activation [3] 12.4% [at 17.1 µM, percent relative to cAMP agonist control] | Potency [4] | activity change, negative = inhibition [5] -19.4% [at 30.8 µM]
active: Potency [1] 12.6 µM

CCOC(=O)C1CCCCN1C(=O)c1oc2c(Cl)cc(C)cc2c1C (stereo not given)
inactive: Potency [1] | Potency [2] | Potency [3] | Potency [4] | Potency [5]

Cc1cc(=O)n(Cc2cccc(Cl)c2)c2c1c(C)nn2C
inactive: Potency [1] | Potency [2] | Potency [3] | Potency [4] | Potency [5]

CCOc1ccc(CCNC(=O)c2ccc3c(=O)[nH]c4c(C(=O)NC(C)C)sc(=S)n4c3c2)cc1
active: Potency [1] 21.3 µM
inactive: Potency [2] | Potency [3] | Potency [4] | Potency [5]

O=C1C=C(N2CCCCC2)c2ccccc2C1=O
active: Potency [1] 25.1 µM
inactive: Potency [2] | activation [3] 2.92% [at 17.1 µM, percent relative to cAMP agonist control] | Potency [4] | activity change, negative = inhibition [5] -3.66% [at 30.8 µM]

COc1ccc(Cl)cc1N1C(=O)C2CCCN2C1c1ccccc1F (stereo not given)
inactive: Potency [1] | Potency [2] | Potency [3] | Potency [4] | Potency [5]

Cc1cc(OC(C)C(=O)NCCc2c[nH]c3ccccc23)c2c(C)cc(=O)oc2c1 (stereo not given)
inactive: Potency [1] | Potency [2] | Potency [3] | Potency [4] | Potency [5]

CCCCOc1ccccc1NC(=O)Cn1c(-c2cncs2)nc2ccccc21
inactive: Potency [1] | Potency [2] | Potency [3] | Potency [4] | Potency [5]

CCCN1C(=O)c2[nH]nc(-c3ccccc3)c2C1c1cccc(O)c1 (stereo not given)
inactive: Potency [1] | Potency [2] | Potency [3] | Potency [4] | Potency [5]

CC1CN(C(=O)CCC(=O)NCc2ccccc2)c2ccccc2S1 (stereo not given)
inactive: Potency [1] | Potency [2] | Potency [3] | Potency [4] | Potency [5]

COc1cccc(NC(=O)CSc2nnc3[nH]c(=O)cc(-c4ccccc4)n23)c1
inactive: Potency [1] | Potency [2] | Potency [3] | Potency [4] | Potency [5]

CCOc1ccc(C(=O)NCC(=O)NCC(c2ccco2)N2CCCCC2)cc1OCC (stereo not given)
inactive: Potency [1] | Potency [2] | activation [3] -0.0767% [at 17.1 µM, percent relative to cAMP agonist control] | Potency [4] | activity change, negative = inhibition [5] -4.11% [at 30.8 µM]

Nc1ncnc2c1ncn2[C@@H]1O[C@H](C(=O)N[C@H]2c3ccccc3C[C@H]2OC=O)[C@@H](O)[C@H]1O
inactive: Potency [1] | Potency [2] | Potency [3] | Potency [4] | Potency [5]

CCc1ccccc1NC(=O)c1cc2sc(Cl)cc2n1CC
inactive: Potency [1] | Potency [2] | Potency [3] | Potency [4] | Potency [5]

CC1Cc2nc(SCC(=O)OCc3ccccc3)n(C)c(=O)c2S1 (stereo not given)
inactive: Potency [1] | Potency [2] | activation [3] 3.71% [at 17.1 µM, percent relative to cAMP agonist control] | Potency [4] | activity change, negative = inhibition [5] 9.81% [at 30.8 µM]

CCOC(=O)Cn1c(-c2cccs2)cc2cc(Cl)ccc21
inactive: Potency [1] | Potency [2] | Potency [3] | outcome [4] inactive [at 12.7 µM] | Potency [5]

NNc1nc2c(Cl)ccc(Cl)c2s1
inactive: Potency [1] | Potency [2] | Potency [3] | Potency [4] | Potency [5]

CC1=NOC(=O)/C1=C\c1ccc(-c2cc(Cl)ccc2Cl)o1
active: Potency [1] 23.9 µM | Potency [4] 75.7 µM
inactive: Potency [2] | Potency [3] | Potency [5]

Cn1c(=O)c2c(-c3ccccc3Br)n(CCc3ccccc3)cc2n(C)c1=O
inactive: Potency [1] | Potency [2] | Potency [3] | outcome [4] inactive [at 12.7 µM] | Potency [5]

CCCc1cc(=O)[nH]c(SCC(=O)Nc2sc3c(c2C#N)CCC(C)C3)n1 (stereo not given)
inactive: Potency [2] | activation [3] 4.56% [at 17.1 µM, percent relative to cAMP agonist control] | activity change, negative = inhibition [5] -6.17% [at 30.8 µM]
active: Potency [1] 89.1 µM | Potency [4] 0.135 µM

COc1ccc(OC)c(-c2nc3c(C#N)c[nH]n3c2NC2CCCCC2)c1
inactive: Potency [1] | Potency [2] | Potency [3] | outcome [4] inactive [at 12.7 µM] | Potency [5]

CC(C)Cn1c(N)c(C(=O)NCC2CCCO2)c2nc3ccccc3nc21 (stereo not given)
inactive: Potency [2] | Potency [3] | Potency [4] | Potency [5]
active: Potency [1] 21.3 µM

Cc1ccc(C(=O)NCCCNC(=O)c2ccco2)cn1
inactive: Potency [1] | Potency [2] | Potency [3] | Potency [4] | Potency [5]

NNc1nc2c(Cl)c(Cl)ccc2s1
inactive: Potency [1] | Potency [2] | activation [3] 7.89% [at 17.1 µM, percent relative to cAMP agonist control] | Potency [4] | activity change, negative = inhibition [5] 3.53% [at 30.8 µM]

Cc1cc(NS(=O)(=O)c2ccc(NC(=O)Cc3ccc(Cl)c(Cl)c3)cc2)no1
inactive: Potency [1] | Potency [2] | Potency [3] | Potency [4] | Potency [5]

O=C(O)c1ccc(C=C(c2nc3ccccc3s2)c2nc3ccccc3s2)cc1
inactive: Potency [2] | Potency [3] | Potency [4] | Potency [5]
active: Potency [1] 42.6 µM

COc1cc2c(cc1OC)C(c1ccccc1)N(C(=O)c1ccco1)CC2 (stereo not given)
inactive: Potency [1] | Potency [2] | Potency [3] | Potency [4] | Potency [5]

CCOc1ccc(CCNc2ncnc3onc(-c4ccc(Cl)cc4)c23)cc1OCC
inactive: Potency [1] | Potency [2] | Potency [3] | Potency [4] | Potency [5]

Cc1ccc(N(Cc2cccs2)C(=O)c2ccccc2)cc1
inactive: Potency [1] | Potency [2] | Potency [3] | Potency [4] | Potency [5]

O=C(CCSc1nc2ccccc2o1)N1CCOCC1
inactive: Potency [1] | Potency [2] | activation [3] 0.888% [at 17.1 µM, percent relative to cAMP agonist control] | Potency [4] | activity change, negative = inhibition [5] -23.1% [at 30.8 µM]

CCN1C(=O)/C(=C/c2ccc(N3CCCC3)cc2)NC1=S
inactive: Potency [1] | Potency [2] | activation [3] 1.83% [at 17.1 µM, percent relative to cAMP agonist control] | Potency [4] | activity change, negative = inhibition [5] 97.9% [at 30.8 µM]

COC(=O)c1ccc(/C=C2\CCn3c2nc2cc(C(=O)O)ccc2c3=O)cc1
inactive: Potency [1] | Potency [2] | Potency [3] | Potency [4] | Potency [5]

CC(C)O/C(=N\S(=O)(=O)c1ccc(Cl)cc1)c1ccccc1
active: Potency [4] 16.9 µM
inactive: Potency [1] | Potency [2] | Potency [3] | Potency [5]

Cc1ccc(C2C(C#N)=C3N=C(N)c4ccccc4N3C3=C2C(=O)CCC3)cc1 (stereo not given)
inactive: Potency [1] | Potency [2] | activation [3] 5.16% [at 17.1 µM, percent relative to cAMP agonist control] | Potency [4] | activity change, negative = inhibition [5] -7.3% [at 30.8 µM]

CCOC(=O)C1CCCN(C(=O)C(C)(C)Oc2ccc(Cl)cc2)C1 (stereo not given)
inactive: Potency [1] | Potency [2] | Potency [3] | Potency [4] | Potency [5]

CC(C)CC1C(=O)N(Cc2cn(CCC3OCCCO3)nn2)CCS(=O)(=O)N1Cc1ccc(-c2ccccc2)cc1 (stereo not given)
inactive: Potency [1] | Potency [2] | Potency [3] | Potency [4] | Potency [5]

CC1(C(=O)NS(=O)(=O)c2ccc(Cl)s2)CCN1C(=O)C1(c2ccc(Cl)cc2)CC1 (stereo not given)
active: Potency [1] 14.1 µM
inactive: Potency [2] | activation [3] 0% [at 17.1 µM, percent relative to cAMP agonist control] | Potency [4] | activity change, negative = inhibition [5] -17.9% [at 30.8 µM]

Cc1occc1-c1nnc(SCC(=O)Nc2c(F)cccc2F)n1C
inactive: Potency [1] | Potency [2] | Potency [3] | Potency [4] | Potency [5]

O=C(CSc1nnc(SCc2ccccc2)s1)N/N=C/C=C/c1ccco1
inactive: Potency [2] | activation [3] 3.41% [at 17.1 µM, percent relative to cAMP agonist control] | Potency [4] | activity change, negative = inhibition [5] -6.93% [at 30.8 µM]
active: Potency [1] 12.6 µM

c1ccc(N2[C@@H]3c4ccccc4C[C@H]2c2ccccc23)cc1
inactive: Potency [1] | Potency [2] | activation [3] 8.36% [at 17.1 µM, percent relative to cAMP agonist control] | Potency [4] | activity change, negative = inhibition [5] -11.2% [at 30.8 µM]

NS(=O)(=O)c1ccc(NC2=CC(=O)C(=O)c3ccccc32)cc1
active: Potency [1] 26.9 µM | Potency [4] 84.9 µM
inactive: Potency [2] | Potency [3] | Potency [5]
